Test [1] is described as follows: NCI Yeast Anticancer Drug Screen. Data for the rad50 strain (AID 155).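 Also: 0% = growth of vehicle-only cultures of the same strain.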 The conditions noted are these: S. cerevisiae rad50 strain growth inhibition; at 50.0 µM; hits give high values. Put shortly:
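Genetically altered yeast (DNA repair pathway); compound treatment; growth inhibition vs vehicle ctrl.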

Test [2] in a line: NCI Yeast Anticancer Drug Screen. Data for the mec2-1 strain (AID 157). The conditions noted are these: S. cerevisiae mec2-1 strain, at 50.0 µM, hits give high values. The procedure, abridged:
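Compounds were applied to mec2-1 yeast cells. Their growth was then compared with that of vehicle-treated cultures to give growth inhibition.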

Test [3] can be described thus: NCI Yeast Anticancer Drug Screen. Data for the sgs1 mgt1 strain (AID 161).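 Also: 0% = growth of cultures given vehicle only.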 Particulars: S. cerevisiae sgs1 mgt1 strain, at 50.0 µM, hits give high values. The procedure, abridged:
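Percent growth inhibition was derived by comparing compound-exposed mutant yeast with vehicle-exposed cultures. The strain carries alterations in DNA damage repair.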

Test [4] is described as follows: NCI Yeast Anticancer Drug Screen. Data for the cln2 rad14 strain (AID 165).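 Also: 0% = growth equal to vehicle treated cultures.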 Particulars: S. cerevisiae cln2 rad14 strain, at 50.0 µM, hits give high values. Put shortly:
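Strain: cln2 rad14 yeast, altered in cell cycle control and DNA damage repair. Read-out: growth inhibition vs vehicle.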

A short description of test [5]: NCI Yeast Anticancer Drug Screen. Data for the bub3 strain (AID 167). Particulars: S. cerevisiae bub3 mutant strain, at 50.0 µM, hits give high values. The procedure, abridged:
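Yeast carrying a defined mutation is treated with each compound, and growth is compared with that of vehicle-exposed cells to give inhibition.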

Test [6] can be described thus: NCI Yeast Anticancer Drug Screen. Data for the mlh1 rad18 strain (AID 175). The conditions noted are these: S. cerevisiae mlh1 rad18 strain growth inhibition; at 50.0 µM; hits give high values. Put shortly:
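A repair-deficient yeast strain is exposed to test compound, and growth is scored relative to vehicle-treated controls.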

The panel holds about 79,000 compounds, 15% with a hit somewhere; the sample as a whole holds those more often. Values without a mark were called inactive. Active and inactive are the calls of the source. Rule as the data show it: active = growth inhibition above about 70%; inactive = the rest.

`C/C=C(/C)C(C#N)(CCC)C(=O)OCC` (stereo unspecified): the growth inhibition in test [1] was 5.9%; in test [2], -12.4%; in test [3], -8.7%; in test [4] it was 3%; in test [5] it was -9.85%; in test [6], 11.3%.

Consider `O=S(=O)(O)ON=C1c2ccccc2-c2ccccc21`, for which the growth inhibition in test [1] was 0.6%; in test [2], -10.7%; in test [3], 10.4%; in test [4] it was 10.4%; in test [5], 6.55%; in test [6], -13.6%.

In the case of `C=CC(=O)NC(C)C(=O)O` (stereo unspecified), the growth inhibition in test [1] is -4.45%; in test [2], -2.5%; in test [3], 0%; in test [4], -7.05%; in test [5], -10.9%; in test [6] it was -4.15%.

In the case of `CC(O)C1OC(n2cnc3c(=O)[nH]cnc32)C(O)C1O` (stereo unspecified), the growth inhibition was -9.45% in test [1]; -24.9% in test [2]; -0.65% in test [3]; -0.85% in test [4]; -7.05% in test [5]; -22.9% in test [6].

For `O=C1NC(=O)N(C(F)(F)F)C(F)(F)N1C(F)(F)F`, the growth inhibition in test [1] was 1.25%; in test [2], 4.55%; in test [3], 3.75%; in test [4], 30.9%; in test [5] it was 5.8%; in test [6], 23.1%.

For the molecule `C1CC(CCC2CCNCC2)CCN1`, the growth inhibition in test [1] is 1.6%; in test [2], 1.15%; in test [3], 4.15%; in test [4], -13.4%; in test [5], 11.7%; in test [6], 1.55%.

As to `Cc1c(C(=O)Nc2ccccc2)nnn1-c1ccnc2cc(C(F)(F)F)ccc12`, the growth inhibition was -13.8% in test [1]; -6.75% in test [2]; -8.85% in test [3]; -4.05% in test [4]; -5.6% in test [5]; 2% in test [6].

`Cc1ccccc1C(c1ccccc1)C(CO)CO` (stereo unspecified): the growth inhibition in test [1] is -1%; in test [2], 0.15%; in test [3] it was 2.9%; in test [4], -64.3%; in test [5], -5.4%; in test [6], -17.4%.

With `CC(=O)NC1CCCC(CC2CCCCC2)C1` (stereo unspecified), the growth inhibition in test [1] was 18.4%; in test [2], 0.45%; in test [3] it was -7.8%; in test [4], -56%; in test [5] it was 17.6%; in test [6], -14.9%.

As for `Nc1nnc(-c2ccccc2)o1`, the growth inhibition in test [1] is 9.85%; in test [2] it was -4.8%; in test [3], 4.05%; in test [4] it was -19.9%; in test [5], 4.8%; in test [6], 3.35%.

On to `CCOC(=O)/C=C/SCCC(=O)OC`, for which the growth inhibition is 37.3% in test [1]; 21.9% in test [2]; 7.9% in test [3]; 12.4% in test [4]; 15% in test [5]; 40.8% in test [6].

Take `CC(=O)OCCn1c(C)nc2cc(Cl)c(Cl)cc21`: the growth inhibition was 33.1% in test [1]; 5.45% in test [2]; 16.3% in test [3]; 31.9% in test [4]; 23.7% in test [5]; 36.2% in test [6].

`COc1nc(NC2OC(COC(C)=O)C(OC(C)=O)C(OC(C)=O)C2OC(C)=O)c(C(=O)CCl)c(=O)[nH]1` (stereo unspecified): the growth inhibition in test [1] was 3.75%; in test [2] it was 6.5%; in test [3] it was 8.45%; in test [4], -0.4%; in test [5], -2.2%; in test [6], 13.7%.

Turning to `COc1ccc(C(=O)C(C(=O)CCC(=O)Nc2ccc(Cl)c(Cl)c2)c2ccc(OC)cc2)cc1` (stereo unspecified), the growth inhibition is -9.65% in test [1]; 1.7% in test [2]; -11.3% in test [3]; -8.6% in test [4]; 18.6% in test [5]; -17.9% in test [6].

As for `O=c1[nH]c(NCc2ccc(Cl)cc2)nc2nc[nH]c12`, the growth inhibition is 0.85% in test [1]; -3.85% in test [2]; -19.5% in test [3]; 12.2% in test [4]; -8.55% in test [5]; -46.4% in test [6].

With `CCCCc1ccccn1`, the growth inhibition in test [1] is -9.1%; in test [2], 4.15%; in test [3], 14.1%; in test [4] it was -42.5%; in test [5], 7.4%; in test [6] it was 16.9%.

With `NNS(=O)(=O)c1ccc(Oc2ccc(S(=O)(=O)NN)cc2)cc1`, the growth inhibition is 10.8% in test [1]; 10.1% in test [2]; 24.6% in test [3]; -4.9% in test [4]; 14.9% in test [5]; 30.9% in test [6].

Regarding `CCOC(=O)/C=C/c1ccc(OCC)cc1`, the growth inhibition in test [1] was -2.4%; in test [2] it was 2.55%; in test [3], -7.15%; in test [4] it was -17.2%; in test [5], -1.35%; in test [6], -21%.

As for `c1csc(-c2nccc3ccccc23)c1`, the growth inhibition in test [1] was 1.6%; in test [2], 2.3%; in test [3], -19.2%; in test [4], 2.2%; in test [5], 7.7%; in test [6], 10.6%.

Consider `O=C(COc1ccc(Cl)cc1)Oc1c(Cl)cc(Cl)cc1Cl`, for which the growth inhibition was 96.4% (active) in test [1]; 97.8% (active) in test [2]; 98.7% (active) in test [3]; 96.8% (active) in test [4]; 98.2% (active) in test [5]; 98% (active) in test [6].

As to `CCCCNC(=O)c1ccc(C(C)C)cc1`, the growth inhibition is 9.2% in test [1]; -0.95% in test [2]; 0.4% in test [3]; -4.15% in test [4]; -0.9% in test [5]; -5.05% in test [6].
